In the library only some 22% were active in any assay of this set; here they are far more common.
LmPK inh: blocks Leishmania mexicana pyruvate kinase activity | Q27686 | purified LmPK, Kinase-Glo ATP luminescence, 1 h | Potency, µM (highest dose often 57.5 µM), usual class: inhibitors | 290,000 tested, 0.37% active | AID 1721
Target sequence (Q27686 whole entry, looked up): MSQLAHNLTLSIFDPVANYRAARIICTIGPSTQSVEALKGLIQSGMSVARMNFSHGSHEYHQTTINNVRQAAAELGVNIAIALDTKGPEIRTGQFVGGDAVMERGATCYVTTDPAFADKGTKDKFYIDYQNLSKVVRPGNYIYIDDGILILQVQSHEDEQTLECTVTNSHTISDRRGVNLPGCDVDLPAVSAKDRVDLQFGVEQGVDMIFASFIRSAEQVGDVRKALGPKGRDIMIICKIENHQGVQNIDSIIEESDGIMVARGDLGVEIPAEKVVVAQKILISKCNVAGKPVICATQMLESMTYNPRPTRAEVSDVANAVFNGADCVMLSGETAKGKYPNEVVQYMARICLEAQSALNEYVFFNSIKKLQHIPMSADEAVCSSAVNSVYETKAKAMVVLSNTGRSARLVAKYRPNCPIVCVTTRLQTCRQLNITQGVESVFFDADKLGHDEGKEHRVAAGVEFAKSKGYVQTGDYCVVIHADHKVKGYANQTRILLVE
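Purified LmPK (0.1 nM) with 0.5 mM PEP and 0.1 mM ADP in imidazole buffer pH 7.2 with MgCl2/KCl, 1 h at room temperature. ATP formed was read by luciferase luminescence and normalized to no-enzyme and uninhibited controls.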
Pf growth 96h: inhibits malaria parasite growth, 96 h; Potency, µM (top dose mostly 28.7 µM), actives largely listed as inhibitors; P. falciparum luciferase reporter growth, 96 h; AID 504834; 320,000 tested, 6.9% active
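Erythrocytes infected with luciferase-expressing P. falciparum were dispensed at 2% hematocrit and 0.05% parasitemia (final), then incubated with compounds 96 hours at 37 C in 5% CO2. Luminescence after detection reagent addition reported growth.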
Pf growth 48h: inhibits P. falciparum growth in the first generation, 48 h | P. falciparum luciferase growth in erythrocytes, 48 h | Potency, µM (series often up to 28.7 µM), hits mostly inhibitors | 310,000 tested, 5.9% active | AID 504832
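Luciferase-expressing P. falciparum in infected erythrocytes (2% hematocrit, 0.1% parasitemia final) in RPMI 1640/0.5% Albumax were exposed to compound for 48 hours at 37 C, 5% CO2; growth read as luminescence.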
Shiga inhibitor: inhibitors of Shiga toxin in Vero cells; 290,000 tested, 9.2% active; Vero cells, Shiga toxin protein synthesis inhibition reporter; inhibition, % at 38.7 µM; in the data active = inhibition mostly above about 28%, no sharp cut-off; inactive = mostly below about 43%
Cycloheximide cs: counter-screen hit for Shiga toxin inhibitors, cycloheximide. cell reporter, cycloheximide protein synthesis inhibition counterscreen. max response, %. 300,000 tested, 12% active. AID 2314; in the data active = max response mostly above about 13%, no sharp cut-off; inactive = mostly below about 14%; also: read at 38.3 µM for the half of the compounds with a filed dose
A number is an active result; – = inactive; ? = inconclusive; · = no result shown; + = active, no number; [ ] = remark or other dose. Unless noted, calls follow the shape of the dose curve; as a rule, active = well fitted inhibition curve with a large enough effect; inconclusive = small, poorly fitted or top-dose-only effect, or another doubt; inactive = no such curve, though single readings can be large or run the other way.

SMILES	LmPK inh	Pf growth 96h	Pf growth 48h	Shiga inhibitor	Cycloheximide cs
CCn1ccnc1CN1CCCC(C(=O)c2cccc(C(F)(F)F)c2)C1 (configuration not stated)	–	–	9.28µM	–	–
C/C(=N\NC(=O)c1cccc2ccccc12)c1cccs1	–	–	–	70.2	29.4
O=C(Nc1ccccc1)C1CCCN(S(=O)(=O)c2ccc(-n3cnnn3)cc2)C1 (configuration not stated)	–	–	·	–	–
COc1ccc(CNc2ncccc2[N+](=O)[O-])cc1	–	–	–	52.0	25.6
O=[N+]([O-])c1ccccc1OCCOc1ccccc1[N+](=O)[O-]	–	–	–	49.7	17.7
Cc1nn(C)cc1S(=O)(=O)Nc1cccc(Cl)c1	–	?	–	–	–
COc1ccc(S(=O)(=O)NCc2ccc(C(=O)NCCCN3CC(C)CC(C)C3)cc2)cc1 (configuration not stated)	–	?	–	–	–
O=C(O)CCC(=O)N1N=C(c2c(-c3ccccc3)c3cc(Cl)ccc3[nH]c2=O)CC1c1cccs1 (configuration not stated)	–	?	–	–	–
Cc1ccc2[nH]c3c(N4CCN(Cc5ccc6c(c5)OCO6)CC4)ncnc3c2c1	–	·	?	–	–
Cc1ccc(S(=O)(=O)NCC(=O)OCC(=O)c2c(N)n(C)c(=O)n(C)c2=O)cc1	–	–	–	–	–
O=C(O)c1ccccc1NC(=O)c1ccccc1Nc1ccccc1	–	–	–	–	–
C[C@@H]1NS(=O)(=O)[C@H]2C[C@@H]3C=C[C@]2(O3)[C@H]1OC(=O)Nc1ccc(C(F)(F)F)cc1[N+](=O)[O-]	·	–	–	·	·
COc1ccc(NCc2nc3ccccc3n2CCOc2ccc(C)cc2)cc1	–	–	–	47.4	28.2
O=C1NC2(CCCCC2)C(=O)N1/N=C/c1ccccc1Br	–	–	3.29µM	–	22.9
COc1ccc(CN=CC2=C(O)CC(C)(C)CC2=O)cc1	–	–	·	–	23.5
Cc1nc(-c2ccc(C(=O)Nc3ccc(F)cc3)cc2)cs1	?	–	–	75	35
Cc1cccc(N(CC(=O)NC(C)C)C(=O)CCC(=O)Nc2nccs2)c1	–	?	9.3µM	–	–
Cc1ccc(NC(=O)NNS(=O)(=O)c2ccc(Br)cc2)cc1	–	–	–	–	–
Cc1ccc(NC(=O)c2nc3nccc(C)n3n2)c(C)c1	–	–	–	79.9	30.4
Fc1ccc(-n2nnnc2-c2cnc(-c3cccs3)nc2C(F)(F)F)cc1	–	5.2µM	?	–	–
O=C(Nc1ccccc1C(F)(F)F)c1cc(-c2ccco2)on1	–	–	–	58	–
O=C1N/C(=C/c2ccc(N3CCOCC3)o2)C(=O)N1c1ccccc1	–	–	–	–	20
CCC(=O)Nc1ccc(C(=O)n2ccc(C)n2)cc1	–	·	–	–	–
CCN1C(=O)C(O)(CC(=O)/C=C/C=C/c2ccccc2)c2ccccc21 (configuration not stated)	–	?	?	–	–
CCOC(=O)C1(CCc2ccccc2)CCN(Cc2ccc(OC)cc2)CC1	–	?	?	–	–
SMILES	LmPK inh	Pf growth 96h	Pf growth 48h	Shiga inhibitor	Cycloheximide cs
Cc1ccc(/C=C2\CCCC3=C2NC(=S)NC3c2ccc(C)cc2)cc1 (configuration not stated)	–	?	–	–	–
CC(C)C[C@H](NC(=O)CNC(=O)[C@@H]1CCCN1C(=O)[C@H](CCCNC(=N)N)NC(=O)[C@H](CC(=O)O)NC(=O)[C@@H](NC(=O)[C@H](CC(N)=O)NC(=O)[C@@H](NC(=O)[C@H](CC(=O)O)NC(=O)CNC(=O)[C@@H](NC(=O)[C@@H](NC(=O)[C@H](C)NC(=O)[C@@H](N)CCC(N)=O)[C@@H](C)O)C(C)C)C(C)C)[C@@H](C)O)C(=O)N[C@@H](CC(C)C)C(=O)N[C@@H](CC(=O)O)C(=O)N[C@@H](CC(C)C)C(=O)N[C@@H](CCCCN)C(=O)O	·	·	·	–	–
COc1cc(=O)[nH]c(SC(C)C(=O)Nc2ccc3ccccc3c2)n1 (configuration not stated)	–	–	–	–	–
CC1CCCN(S(=O)(=O)c2ccc(NC(=O)c3cccc(-n4cnnn4)c3)cc2)C1 (configuration not stated)	–	–	12µM	–	–
COc1ccc(C2=NN(C(=O)CSc3nc4ccccc4s3)C(c3ccc(OC)cc3)C2)cc1 (configuration not stated)	–	?	12µM	–	–
COc1ccc(NCc2nc3ccccc3n2CCOc2ccccc2)cc1	–	–	–	84.3	46.8
Nc1ccccc1-[n+]1c(-c2ccccc2)cc(-c2ccccc2)cc1-c1ccccc1	–	2.1µM	4.7µM	–	–
C[N+]12CCC(CC1)C(C(O)(c1ccccc1)c1cccs1)C2 (configuration not stated)	–	2.6µM	12µM	–	–
CC1CCN(C(=O)c2cc3c(ccc4ccccc43)o2)CC1	–	–	–	77	20
CCCCN(C)C(=O)c1nc2ccccn2c1CN1CCC[C@H]1CO	–	?	–	–	–
CN1/C(=C\C=O)C(C)(C)c2ccccc21	–	–	–	–	–
CC(C)[C@@H](N)C(=O)N/N=C/c1ccc2ncccc2c1	–	?	–	–	–
COc1ccc(C2=NN(C(=O)CSc3ncccn3)C(c3ccc(OC)cc3)C2)cc1 (configuration not stated)	–	?	10µM	–	–
CN1C(=O)C(Cc2nc3ccccc3c(=O)n2-c2ccccc2)c2ccccc21 (configuration not stated)	–	?	?	–	–
COc1ccc(Oc2ccc(S(=O)(=O)N3CCCCC3)cc2S(=O)(=O)N2CCCCC2)cc1	–	?	10.4µM	–	–
O=C(CCc1nc2ccccc2s1)N1CCN(c2ccccc2)CC1	–	–	–	–	–
CSCc1c(C(=O)NCCc2ccccn2)oc2ccccc12	–	?	?	–	–
O=C(NCCCN1CCOCC1)C(Sc1ccccc1)c1ccccc1 (configuration not stated)	–	7.4µM	–	–	–
Cc1ccc(-n2c3c(cc(C(=O)NCCCN4CCOCC4)c2=O)C(=O)CC(C)(C)C3)cc1	–	0.83µM	–	–	–
O=C(Nc1ccc(F)cc1F)c1csc(-c2ccncc2)n1	–	–	–	–	26.7
CC/C(=N\Nc1ccc([N+](=O)[O-])cc1)c1ccccc1	–	?	?	–	–
OC[C@@H]1O[C@@H](O)[C@H](O)[C@H](O)[C@@H]1O	·	·	·	–	–
Cc1ccc(-n2nc3c(N4CCC(C(=O)NCCc5ccco5)CC4)nnc(C)c3c2C)cc1	–	–	?	–	–
COc1ccc(CNC(=O)CS(=O)(=O)Cc2nc(-c3cccc(OC)c3)oc2C)cc1	–	–	?	–	–
CSC1=NCCN1C(=O)Cc1ccc(F)cc1	–	9.3µM	·	–	–
SMILES	LmPK inh	Pf growth 96h	Pf growth 48h	Shiga inhibitor	Cycloheximide cs
Cc1nn(C)c(Cl)c1/C=N/OC(=O)c1ccccc1	–	–	–	–	15.8
O=[N+]([O-])c1cccc2c([N+](=O)[O-])cccc12	·	5.86µM	–	·	·
COC(=O)N/N=C/c1cc(Cl)c(OCc2ccccc2F)c(OC)c1	–	–	?	–	–
Cc1ccc(C2C(=O)N(C3CCCC3)CC(=O)N2C2CCCCC2)cc1 (configuration not stated)	–	?	·	–	–
Cc1onc(-c2ccccc2Cl)c1C(=O)Nc1ccc(Br)cc1	–	?	?	–	–
Cc1ccc(-c2ccc(CCC(=O)O)n2CC2CCCO2)cc1 (configuration not stated)	–	?	–	–	14
Cc1ccccc1C(=O)/C(C#N)=N/Nc1c(C)n(C)n(-c2ccccc2)c1=O	–	–	1.65µM	–	–

Compound activity from PubChem BioAssay.
